# Measurements: the supplement of paper PMC10037445
# In all, about 2,900 compounds were measured (“NF-kB SEAP reporter activity, fold change vs agonist alone”: median about 0.99, highest 2% from about 2.6 on). The entries come from a sample that favours the highest values as a whole.
# Columns and labels:
# RAW-Dual [1] = test: NF-kB SEAP reporter activity, fold change vs agonist alone; higher = enhanced NF-kB activity; details: cytotoxicity flag (confluency mask): not cytotoxic
# Summary of the method: (§1)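 Library stock was pin-tooled at 50 nL into 384-well plates of RAW-Dual macrophages (50,000 cells/well, DMEM), followed 1 h later by a PRR agonist, and the cells were kept at 37 °C, 5% CO2. Supernatant collected after 20 hours was read for IRF by QuantiLuc luminescence and for NF-κB by QuantiBlue absorbance at 620 nm. Reporter activity is fold change over agonist-alone wells, and a well counted as cytotoxic when its IncuCyte confluency was below 70% of agonist controls in both mask sets.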
# RAW-Dual [2] = test: NF-kB SEAP reporter activity, fold change vs agonist alone; cytotoxicity flag (confluency mask): not cytotoxic; higher = enhanced NF-kB activity
# Summary of the method: as §1
# [3] = library stock concentration (final ~1000-fold dilution): 10 mM, agonist: Imiquimod (TLR7) […]
# [4] = library stock concentration (final ~1000-fold dilution): 10 mM, agonist: MPLA (TLR4) […]
# [5] = agonist: ODN 1826 (TLR9) 0.5 ug/mL
# [6] = agonist: Pam2CSK4 (TLR2/6) 0.1 ug/mL
# [7] = agonist: Pam3CSK4 (TLR2/1) 0.1 ug/mL
# [8] = library stock concentration (final ~1000-fold dilution): 10 mM water, agonist: Imiquimod (TLR7) […]
# [9] = library stock concentration (final ~1000-fold dilution): 10 mM water, agonist: MPLA (TLR4) […]
compound,measurement,setting,value
COc1ccc(-c2ccc3c(N4CCOCC4)nc(N4CC(C)OC(C)C4)nc3n2)cc1CO (centres undefined),NF-kB SEAP reporter activity,RAW-Dual [1]; [3],0.91
same,NF-kB SEAP reporter activity,RAW-Dual [1]; [4],0.935
Cl.O=c1n(CCCN2CCN(c3cccc(Cl)c3)CC2)nc2ccccn12,NF-kB SEAP reporter activity,"RAW-Dual [1]; library stock concentration (final ~1000-fold dilution): 2 mM, agonist: Imiquimod (TLR7) […]",1.05
same,NF-kB SEAP reporter activity,"RAW-Dual [1]; library stock concentration (final ~1000-fold dilution): 2 mM, agonist: MPLA (TLR4) […]",1.08
O=c1n(CCCN2CCN(c3cccc(Cl)c3)CC2)nc2ccccn12,NF-kB SEAP reporter activity,RAW-Dual [1]; [3],2.36
same,NF-kB SEAP reporter activity,RAW-Dual [1]; [4],2.42
CCc1nn(CCCN2CCN(c3cccc(Cl)c3)CC2)c(=O)n1CCOc1ccccc1.Cl (library stock concentration (final ~1000-fold dilution): 10 mM),NF-kB SEAP reporter activity,RAW-Dual [2]; agonist: LPS (TLR4) 0.1 ug/mL,0.981
same,NF-kB SEAP reporter activity,RAW-Dual [2]; [5],0.799
same,NF-kB SEAP reporter activity,RAW-Dual [2]; [6],0.822
same,NF-kB SEAP reporter activity,RAW-Dual [2]; [7],0.646
CCc1nn(CCCN2CCN(c3cccc(Cl)c3)CC2)c(=O)n1CCOc1ccccc1.Cl,NF-kB SEAP reporter activity,RAW-Dual [1]; [4],0.878
Cl.O=c1n(CCCN2CCN(c3cccc(Cl)c3)CC2)nc2ccccn12 (library stock concentration (final ~1000-fold dilution): 2 mM),NF-kB SEAP reporter activity,RAW-Dual [2]; agonist: LPS (TLR4) 0.1 ug/mL,1.15
same,NF-kB SEAP reporter activity,RAW-Dual [2]; [5],1.04
same,NF-kB SEAP reporter activity,RAW-Dual [2]; [6],1.1
same,NF-kB SEAP reporter activity,RAW-Dual [2]; [7],1.37
O=c1n(CCCN2CCN(c3cccc(Cl)c3)CC2)nc2ccccn12 (library stock concentration (final ~1000-fold dilution): 10 mM),NF-kB SEAP reporter activity,RAW-Dual [2]; agonist: LPS (TLR4) 0.1 ug/mL,2.72
same,NF-kB SEAP reporter activity,RAW-Dual [2]; [5],1.65
same,NF-kB SEAP reporter activity,RAW-Dual [2]; [6],1.15
same,NF-kB SEAP reporter activity,RAW-Dual [2]; [7],1.22
COc1nc(N)nc2c1ncn2C1OC(CO)C(O)C1O (centres undefined),NF-kB SEAP reporter activity,RAW-Dual [1]; [3],0.924
same,NF-kB SEAP reporter activity,RAW-Dual [1]; [4],0.994
COc1nc(N)nc2c1ncn2C1OC(CO)C(O)C1O (centres undefined) (library stock concentration (final ~1000-fold dilution): 10 mM),NF-kB SEAP reporter activity,RAW-Dual [2]; agonist: LPS (TLR4) 0.1 ug/mL,1.43
same,NF-kB SEAP reporter activity,RAW-Dual [2]; [5],0.996
same,NF-kB SEAP reporter activity,RAW-Dual [2]; [6],1.08
same,NF-kB SEAP reporter activity,RAW-Dual [2]; [7],1.23
CCOc1ccc(CC2NC(=O)CCSSCC(C(=O)N3CCCC3C(=O)NC(CCCN)C(=O)NCC(N)=O)NC(=O)C(CC(N)=O)NC(=O)C(C(C)O)NC(=O)C(C(C)CC)NC2=O)cc1 (centres undefined),NF-kB SEAP reporter activity,RAW-Dual [1]; [8],0.981
same,NF-kB SEAP reporter activity,RAW-Dual [1]; [9],1.06
CCOc1ccc(CC2NC(=O)CCSSCC(C(=O)N3CCCC3C(=O)NC(CCCN)C(=O)NCC(N)=O)NC(=O)C(CC(N)=O)NC(=O)C(C(C)O)NC(=O)C(C(C)CC)NC2=O)cc1 (centres undefined) (library stock concentration (final ~1000-fold dilution): 10 mM water),NF-kB SEAP reporter activity,RAW-Dual [2]; agonist: LPS (TLR4) 0.1 ug/mL,1.22
same,NF-kB SEAP reporter activity,RAW-Dual [2]; [5],1.15
same,NF-kB SEAP reporter activity,RAW-Dual [2]; [6],1.22
same,NF-kB SEAP reporter activity,RAW-Dual [2]; [7],1.02
COc1cc2c(cc1OC)C(=O)C(CC1CCN(Cc3ccccc3)CC1)C2.Cl (centres undefined),NF-kB SEAP reporter activity,RAW-Dual [1]; [8],0.84
same,NF-kB SEAP reporter activity,RAW-Dual [1]; [9],1.08
COc1cc2c(cc1OC)C(=O)C(CC1CCN(Cc3ccccc3)CC1)C2.Cl (centres undefined) (library stock concentration (final ~1000-fold dilution): 10 mM water),NF-kB SEAP reporter activity,RAW-Dual [2]; agonist: LPS (TLR4) 0.1 ug/mL,1.35
same,NF-kB SEAP reporter activity,RAW-Dual [2]; [5],1.16
same,NF-kB SEAP reporter activity,RAW-Dual [2]; [6],1.28
same,NF-kB SEAP reporter activity,RAW-Dual [2]; [7],1.29
COC(=O)NC(C(=O)NC(Cc1ccccc1)C(O)CN(Cc1ccc(-c2ccccn2)cc1)NC(=O)C(NC(=O)OC)C(C)(C)C)C(C)(C)C (centres undefined),NF-kB SEAP reporter activity,RAW-Dual [1]; [4],0.961
COC(=O)NC(C(=O)NC(Cc1ccccc1)C(O)CN(Cc1ccc(-c2ccccn2)cc1)NC(=O)C(NC(=O)OC)C(C)(C)C)C(C)(C)C (centres undefined) (library stock concentration (final ~1000-fold dilution): 10 mM),NF-kB SEAP reporter activity,RAW-Dual [2]; agonist: LPS (TLR4) 0.1 ug/mL,1.03
same,NF-kB SEAP reporter activity,RAW-Dual [2]; [5],1.02
same,NF-kB SEAP reporter activity,RAW-Dual [2]; [6],1.11
same,NF-kB SEAP reporter activity,RAW-Dual [2]; [7],0.79
COC(=O)NC(C(=O)NC(Cc1ccccc1)C(O)CN(Cc1ccc(-c2ccccn2)cc1)NC(=O)C(NC(=O)OC)C(C)(C)C)C(C)(C)C.O=S(=O)(O)O (centres undefined) (library stock concentration (final ~1000-fold dilution): 10 mM),NF-kB SEAP reporter activity,RAW-Dual [2]; agonist: LPS (TLR4) 0.1 ug/mL,1.54
same,NF-kB SEAP reporter activity,RAW-Dual [2]; [5],2.67
same,NF-kB SEAP reporter activity,RAW-Dual [2]; [6],1.47
same,NF-kB SEAP reporter activity,RAW-Dual [2]; [7],1.68
CC(C)CC(NC(=O)C(Cc1ccccc1)CC(O)C(Cc1ccccc1)NC(=O)OC(C)(C)C)C(=O)NC(Cc1ccccc1)C(N)=O (centres undefined),NF-kB SEAP reporter activity,RAW-Dual [1]; [3],0.843
same,NF-kB SEAP reporter activity,RAW-Dual [1]; [4],1.02
COC(=O)NC(C(=O)NC(Cc1ccccc1)C(O)CN(Cc1ccc(-c2ccccn2)cc1)NC(=O)C(NC(=O)OC)C(C)(C)C)C(C)(C)C.O=S(=O)(O)O (centres undefined),NF-kB SEAP reporter activity,RAW-Dual [1]; [3],2.01
same,NF-kB SEAP reporter activity,RAW-Dual [1]; [4],1.56
CC(C)CC(NC(=O)C(Cc1ccccc1)CC(O)C(Cc1ccccc1)NC(=O)OC(C)(C)C)C(=O)NC(Cc1ccccc1)C(N)=O (centres undefined) (library stock concentration (final ~1000-fold dilution): 10 mM),NF-kB SEAP reporter activity,RAW-Dual [2]; agonist: LPS (TLR4) 0.1 ug/mL,1.25
same,NF-kB SEAP reporter activity,RAW-Dual [2]; [5],0.998
same,NF-kB SEAP reporter activity,RAW-Dual [2]; [6],0.929
same,NF-kB SEAP reporter activity,RAW-Dual [2]; [7],0.958
